High-throughput results as filed in PubChem.
This is a sample that favours compounds with a hit; in the whole collection about 1.4% have one here.
AmpC inh no detg = qHTS Inhibitors of AmpC Beta-Lactamase (assay without detergent); P00811; actives 0.52% (n = 330,000); Potency, µM (top dose mostly 57.1 µM), for the others: at the top dose activity change, negative = inhibition, hits mostly inhibitors; AmpC nitrocefin hydrolysis, absorbance 480 nm, 0.0001% Triton;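 further: plate controls were no compound for no effect and no enzyme for full effect; nearly all actives have a fitted effect of over 20% in size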
Target sequence (P00811 whole entry, looked up): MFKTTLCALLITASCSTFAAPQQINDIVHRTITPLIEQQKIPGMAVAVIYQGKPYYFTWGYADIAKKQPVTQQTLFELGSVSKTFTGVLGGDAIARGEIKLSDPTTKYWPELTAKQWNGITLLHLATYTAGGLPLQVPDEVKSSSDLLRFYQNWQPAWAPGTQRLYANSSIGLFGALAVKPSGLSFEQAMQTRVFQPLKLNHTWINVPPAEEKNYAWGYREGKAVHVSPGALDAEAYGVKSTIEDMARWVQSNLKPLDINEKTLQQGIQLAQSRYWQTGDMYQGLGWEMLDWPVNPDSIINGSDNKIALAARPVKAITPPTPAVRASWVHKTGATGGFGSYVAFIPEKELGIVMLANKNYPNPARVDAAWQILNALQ
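20 mM phosphate pH 7.0 + 0.01% (detergent screen) or 0.0001% Triton X-100; 5.3 nM AmpC reagent; cpd preinc 15 min RT; nitrocefin (800 uM stock) to start; A480 q20 s × 4 min; Activity was normalised to no-enzyme and no-compound control wells.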
LmPK inhibitor = qHTS Assay for Inhibitors of Leishmania Mexicana Pyruvate Kinase (LmPK); Q27686; purified LmPK, Kinase-Glo ATP luminescence, 1 h; Potency, µM (titrated, usually from 57.5 µM), inactives show top-dose activity change, negative = inhibition, hits mostly inhibitors; actives 0.37% (n = 290,000); AID 1721, 2009
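Kinase-Glo luminescence read after 1 h RT reaction of 0.1 nM LmPK with 0.5 mM PEP and 0.1 mM ADP. Activity scaled between uninhibited and enzyme-free controls.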
Tb PYK inh = qHTS of Trypanosoma Brucei Inhibitors | pyruvate kinase (Trypanosoma brucei), Q57TT1 | TbPYK enzyme, Kinase-Glo Plus ATP luminescence, 45 min | Potency, µM (series often up to 76.8 µM), for the others: at the top dose activity, negative = inhibition, most hits filed as inhibitors | actives 0.12% (n = 410,000) | AID 624173, 2012; further: nearly all actives have a fitted effect of over 50% in size
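Quantitative HTS: titrated library compounds versus trypanosomal pyruvate kinase in TEA buffer (pH 7.2) containing KCl, MgCl2, BSA and Tween-20. Reactions were initiated with ADP, 130 uM final. Kinase-Glo Plus luminescence was read after 45 min at RT.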
Giardia FBPA inh-1 = qHTS Assay for Inhibitors of Fructose-1,6-bisphosphate Aldolase from Giardia Lamblia; A8B2U2; purified Giardia FBPA; Potency, µM (series often up to 59.6 µM), for the others: at the top dose activity, negative = inhibition, usual class: inhibitors; actives 0.71% (n = 290,000); further: nearly all actives have a fitted effect of over 55% in size
Target sequence (A8B2U2 whole entry, looked up): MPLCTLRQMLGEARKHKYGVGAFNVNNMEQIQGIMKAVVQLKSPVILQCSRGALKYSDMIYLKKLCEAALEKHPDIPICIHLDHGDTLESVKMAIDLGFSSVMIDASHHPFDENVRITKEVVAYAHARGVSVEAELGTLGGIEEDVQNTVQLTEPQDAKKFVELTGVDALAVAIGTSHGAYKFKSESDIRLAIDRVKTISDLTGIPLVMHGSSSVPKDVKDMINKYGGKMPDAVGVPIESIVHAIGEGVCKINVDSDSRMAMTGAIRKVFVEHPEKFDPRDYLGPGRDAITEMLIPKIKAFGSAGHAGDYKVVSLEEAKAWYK
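Giardia FBPA (40 nM reagent) was preincubated 10 min at RT with compound (up to 57.5 uM final), then substrate plus GAPDH/TPI/NAD/arsenate coupling system with diaphorase/resazurin was added; resorufin fluorescence (525/598 nm) was read after 20 min.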
RE007 growth inh = qHTS Assay for Inhibitors of the HIV-1 protein Vpr; actives 0.21% (n = 360,000); S. pombe RE007 Vpr strain, BacTiter-Glo ATP luminescence, 24 h; AID 651644, 2012; Potency, µM (highest dose often 92.2 µM), inactives show top-dose activity change, negative = less growth, actives largely listed as inhibitors; active means well fitted falling curve with a large enough effect; inconclusive means small, poorly fitted or top-dose-only effect; inactive means no such curve, though single readings can be large or run the other way; further: nearly all actives have a fitted effect of over 50% in size
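Fission yeast strain RE007, carrying one chromosomally integrated HIV-1 vpr copy, was seeded at OD 0.01 in PMG+AL medium with 23 nL pinned compound. After 24 h at 30 °C and 99% humidity, viability was read by BacTiter-Glo luminescence.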
AmpC inh detg = qHTS Inhibitors of AmpC Beta-Lactamase (assay with detergent); AmpC hydrolysis of nitrocefin, absorbance 480 nm, 0.01% Triton; Potency, µM (doses to about 114 µM), for the others: at the top dose activity change, negative = inhibition, actives largely listed as inhibitors; actives 0.041% (n = 370,000);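 further: 0% = no-compound wells and -100% = no-enzyme wells; nearly all actives have a fitted effect of over 25% in size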
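AmpC (5.3 nM in the dispensed reagent) in 20 mM phosphate pH 7.0 with 0.01% (detergent screen) or 0.0001% Triton X-100 was preincubated with compounds for 15 min at room temperature. Nitrocefin was then added from an 800 uM solution, and hydrolysis was followed at 480 nm.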
Giardia growth = qHTS Assay for Inhibitors of Fructose-1,6-bisphosphate Aldolase from Giardia Lamblia: Giardia lamblia growth inhibition. shares compounds with Giardia FBPA inh-1. Giardia lamblia trophozoite growth inhibition. Potency, µM (highest dose often 57.5 µM), for the others: top-dose activity change, negative = inhibition, hits mostly inhibitors. actives 5% (n = 1,500). AID 2785, 2010;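 further: trophozoites exposed to compound for 48 h at 37 °C; nearly all actives have a fitted effect of over 70% in size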
Mammal cell tox = qHTS Assay for Inhibitors of Fructose-1,6-bisphosphate Aldolase from Giardia Lamblia: Mammalian cellular toxicity | AID 2786, 2010 | mammalian cell viability counter-screen, qHTS | shares compounds with Giardia FBPA inh-1 | Potency, µM (series often up to 57.5 µM), for the others: at the top dose viability change, negative = toxicity, hits mostly inhibitors | actives 4% (n = 1,500);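 further: Chinese hamster ovary cells used as mammalian cytotoxicity surrogate; viability measured as cellular ATP by luminescence; compound exposure lasted 48 h before reading; nearly all actives have a fitted effect of over 60% in size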
Giardia FBPA inh-2 = qHTS Assay for Inhibitors of Fructose-1,6-bisphosphate Aldolase from Giardia Lamblia: Primary screen confirmation | shares compounds with Giardia FBPA inh-1 | purified Giardia aldolase enzyme activity, qHTS | Potency, µM (series often up to 57.5 µM), without a hit: top-dose activity change, negative = inhibition, actives largely listed as inhibitors | actives 5% (n = 1,500); further: nearly all actives have a fitted effect of over 45% in size
Rabbit FBPA inh = qHTS Assay for Inhibitors of Fructose-1,6-bisphosphate Aldolase from Giardia Lamblia: Rabbit FBPA Selectivity; shares compounds with Giardia FBPA inh-1; Rabbit muscle FBPA enzyme inhibition, selectivity counter-screen; Potency, µM (highest dose often 57.5 µM), for the others: at the highest dose activity, negative = inhibition, most hits filed as inhibitors; actives 4% (n = 1,500); further: nearly all actives have a fitted effect of over 60% in size
GAPDH counter = qHTS Assay for Inhibitors of Fructose-1,6-bisphosphate Aldolase from Giardia Lamblia: Coupling assay counterscreen confirmation; shares compounds with Giardia FBPA inh-1; AID 2795, 2010; actives 6% (n = 1,500); GAPDH coupling enzyme counterscreen, biochemical, qHTS; Potency, µM (top dose mostly 57.5 µM), for inactives: at the highest dose activity change, negative = inhibition, hits mostly inhibitors; further: nearly all actives have a fitted effect of over 55% in size
Numbers without * were called inactive; u = inconclusive; x = no result shown; ! = not active in a repeat; [ ] = dose if it differs, or a comment. Unless noted, the call rests on the fitted dose curve; in most records, active means well fitted curve in the direction sought with a large enough effect; inconclusive means small, poorly fitted or top-dose-only effect, or another doubt; inactive means no such curve, though single readings can be large; an effect the other way counts as inactive or inconclusive. Unless noted, on the % scale 0 is the no-effect control and ±100 the full control effect; potency means the concentration at half of the fitted maximal effect.

SMILES	AmpC inh no detg	LmPK inhibitor	Tb PYK inh	Giardia FBPA inh-1	RE007 growth inh	AmpC inh detg	Giardia growth	Mammal cell tox	Giardia FBPA inh-2	Rabbit FBPA inh	GAPDH counter
COc1cccc(CNC(=O)c2ccc(CSc3nc4ccncc4n3Cc3cccc(C)c3)cc2)c1	x	x	-8%	x	x	13%	x	x	x	x	x
O=C(N/N=C/c1ccccn1)c1cc(-c2ccccc2)nc2ccccc12	6%	2%	-1%	14µM*	12%	2%	24%	u	10%	7%	-2%
COc1ccc(CN2CCN(C(C)C(=O)N(C)Cc3cccc(F)c3)CC2)cc1OC (stereo not drawn)	46%	-6%	23%	16µM*	-29%	-4%	u	3%	6%	6%	9%
S=c1[nH]nc(-c2ccccc2)n1/N=C/C=C/c1ccco1	-56%	-1%	u	6%	7%	-13%	x	x	x	x	x
O=C(O)/C=C/C(=O)Nc1ccc(O)cc1	-18%	-5%	-9%	u	-4%	-5%	16%[38.3 µM]	u	5.2µM*	u	5.8µM*
COc1ccccc1N1CCN(C(=O)Cn2c(=O)nc(-c3ccccc3)c3cc(Cl)ccc32)CC1	x	x	-4%	x	x	0%	x	x	x	x	x
CCOC(=O)c1c(-c2ccc(Cl)cc2)csc1NC(=O)CNCc1ccco1	-13%	-4%	18%	16µM*	5%	-11%	-3%	-26%	-8%	-3%	-2%
O=C(COc1ccccc1Cl)N(Cc1ccco1)Cc1ccco1	x	x	0%	x	x	20%	x	x	x	x	x
CNC(=O)CN1C(=O)COc2ccc(S(=O)(=O)N3CCC(C)CC3)cc21	x	x	5%	x	x	-5%	x	x	x	x	x
S=C(Nc1ccccc1)c1ccccn1	-25%	u	-1%	3.2µM*!	u	-4%	-14%[38.3 µM]	20µM*	-8%	-8%	-10%
NC(=O)c1c(NC(=O)c2ccccc2)sc2c1CCN(Cc1ccccc1)C2	-17%	1%	5%	16µM*	-3%	-7%	u	-17%	0%	2%	10%
O=Nc1onc(-c2ccc([N+](=O)[O-])cc2)c1NO	-34%	4%	4%	14µM*	-26%	7%	u	1%	-14%	-4%	16%
Cc1cnc(NC(=O)CN2CCN(c3ccccc3F)CC2)s1	-17%	-4%	-13%	0%	9%	0%	x	x	x	x	x
Nc1nc(=S)c2ncn(C3OC(CO)C(O)C3O)c2[nH]1 (stereo not drawn)	-26%	1%	-6%	6.3µM*	-2%	3%	3%[10.4 µM]	2%	1%	2%	1%
Cc1cc(O)c(C(C)C)cc1N=Cc1cc([N+](=O)[O-])ccc1O	82%	3%	-17%	u	-17%	-7%	18%[38.3 µM]	u	9.2µM*	13µM*	16µM*
COc1ccc(-c2nc3ccc(C4=C(C)CC(=O)NN4)cc3[nH]2)cc1	x	x	3%	x	x	x	x	x	x	x	x
CCOc1ccc(-n2c(C)cc(C(=O)CCl)c2C)cc1	-14%	0%	-8%	0%	u	-1%	x	x	x	x	x
COc1ccc(CN2CCN(C(=O)c3cccc(OC)c3OC)CC2)cc1OC	6%	0%	3%	20µM*	-6%	-7%	12%	1%	8%	4%	8%
NCCc1ccc(O)c(O)c1	0%	13%	-8%	u	11%[18.4 µM]	-10%	x	x	x	x	x
COCCNC(=S)NNc1cccc(C(=O)O)c1	-20%	1%[11.5 µM]	-12%	8.9µM*	-13%	-2%	-1%[38.3 µM]	4%	0%	1%	-13%
COc1ccc(CC(=O)Nc2ccc(-c3nc4ccccc4s3)cc2Cl)cc1	x	x	1%	x	x	4%	x	x	x	x	x
O=c1[nH]cc(I)cc1I	-20%	0%	0%	10µM*	x	4%	-28%	13%	-8%	3%	-3%
CC1(C)Oc2cc(N)c([N+](=O)[O-])cc2O1	-9%	3%	-12%	0%	-2%	-13%	x	x	x	x	x
Cc1ccc(O)c(CN(C)Cc2cc(C)ccc2O)c1	x	x	-22%	x	-25%	x	x	x	x	x	x
Cc1ccc(S(=O)(=O)c2cnc(SCC(=O)Nc3cccc(Cl)c3)nc2N)cc1C	x	x	0%	x	x	9%	x	x	x	x	x
CN(CCCCCCN(C)Cc1ccccc1O)Cc1ccccc1O	-12%	-7%	22%	28µM*	-16%	-1%	u	-9%	2%	3%	6%
CCc1ccc(NC(=O)C(=O)NCC(c2cccnc2)N2CCN(Cc3ccccc3)CC2)cc1 (stereo not drawn)	x	x	5%	x	x	-7%	x	x	x	x	x
CC1(C)OC2C(CO)OC(n3cnc4c(=S)nc[nH]c43)C2O1 (stereo not drawn)	-1%	7%	-21%	4.5µM*	12%	3%	-25%[38.3 µM]	u	-4%	-2%	1%
CCOc1ccc(OCC)c(NC(=O)CN(C)S(=O)(=O)c2ccc3[nH]c(=O)oc3c2)c1	x	x	0%	x	x	13%	x	x	x	x	x
